These results are taken from PubChem BioAssay (NCI).

Test systems include SK-MEL-2 melanoma; EKVX NSCLC; SN12C renal; UO-31 renal; TK-10 renal; ACHN renal; CAKI-1 renal; A498 renal; CCRF-CEM leukemia; MOLT-4 leukemia.
Common to all, as to assay: NCI-60 one-dose screen, 48 h (100 = growth as untreated, 0 = no growth, -100 = all killed)
Conditions in all cases: 10 µM unless noted

Each structure is given as a SMILES string. Compounds without any hit were thinned out: in the full panel of roughly 83,000, 20% have a hit.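 For each line, cells grew in 96-well plates with the test compound present at a single concentration for 48 hours.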 A number with no mark means an inactive call. Activity calls are given as the source filed them. Rule for the calls: active = growth percent below 10; inactive = the rest.

For the molecule `COC(=O)c1c(C)c2n(c1C)C(=O)C(c1ccccc1)=C2`, the growth is 77.7% with SK-MEL-2 melanoma; 10.2% in the experiment on EKVX NSCLC; 78.7% in the experiment on SN12C renal; 57.9% in the experiment on UO-31 renal; 143% in the experiment with TK-10 renal; 74% in the experiment on ACHN renal. The growth was 33.1% with CAKI-1 renal, 84.2% in the experiment on A498 renal, 92.8% in the experiment on CCRF-CEM leukemia and 66.8% in the experiment on MOLT-4 leukemia.

Consider `Cc1cc(N2CCN(CCNc3ccnc4cc(Cl)ccc34)CC2)nc(N2CCOCC2)n1`, for which the growth was 83.8% in the experiment with SK-MEL-2 melanoma; 65.4% in the experiment with EKVX NSCLC; 73% in the experiment with SN12C renal; 43.7% with UO-31 renal; 84.9% with TK-10 renal; 77.3% in the experiment with ACHN renal. The growth in the experiment on CAKI-1 renal is 57.9%; with A498 renal, 45.2%; in the experiment with CCRF-CEM leukemia, 75.5%; in the experiment on MOLT-4 leukemia, 47.6%.

For the molecule `COC1=CC(c2ccc[nH]2)=N/C1=C\c1[nH]c(C)c(C(=O)OC(C)C)c1C`, the growth is -61.6% (active) with SK-MEL-2 melanoma; -41.9% (active) with EKVX NSCLC; -2.47% (active) in the experiment on SN12C renal; -87.5% (active) in the experiment with UO-31 renal; 3.42% (active) with TK-10 renal; -82.9% (active) in the experiment with ACHN renal. For the same molecule, the growth in the experiment with CAKI-1 renal was -32.4% (active); in the experiment on A498 renal, -37.8% (active); in the experiment with CCRF-CEM leukemia, 13.5%; in the experiment with MOLT-4 leukemia, -5.6% (active).

Consider `CCN(CC)S(=O)(=O)c1ccc(S(=O)(=O)N2CCC[C@@H](C(=O)N3CCN(c4nc(C(C)C)no4)CC3)C2)cc1`, for which the growth is 94.6% with SK-MEL-2 melanoma; 55.1% in the experiment on EKVX NSCLC; 84.9% in the experiment with SN12C renal; 58.6% with UO-31 renal; 74.5% in the experiment with TK-10 renal; 68.5% in the experiment with ACHN renal. The growth in the experiment with CAKI-1 renal is 58.4%; in the experiment with A498 renal it was 6.31% (active); with CCRF-CEM leukemia, 63.7%; in the experiment with MOLT-4 leukemia it was 61.1%.

`COc1ccc(-c2nc3cc(C(=O)NCc4ccccc4)ccc3n2C2CCCCC2)cc1`: the growth in the experiment on SK-MEL-2 melanoma is 91.3%; with EKVX NSCLC, 46.4%; in the experiment with SN12C renal it was 94.6%; in the experiment on UO-31 renal it was 61.6%; in the experiment with TK-10 renal it was 90.9%; in the experiment on ACHN renal it was 74.3%. For the same molecule, the growth with CAKI-1 renal is 70.5%; in the experiment on A498 renal, 82.4%; in the experiment on CCRF-CEM leukemia, 76.8%; in the experiment on MOLT-4 leukemia, 66.6%.

For the molecule `O=C1/C(=C/c2ccccc2Br)COc2ccc(O)cc21`, the growth in the experiment on SK-MEL-2 melanoma was 107%; with EKVX NSCLC, 96.6%; in the experiment with SN12C renal, 49.5%; in the experiment on UO-31 renal, 58.8%; in the experiment on TK-10 renal it was 105%; with ACHN renal, 74.6%. The growth in the experiment on CAKI-1 renal was 72.5%; in the experiment with A498 renal, 113%; in the experiment with CCRF-CEM leukemia it was 3.07% (active); in the experiment on MOLT-4 leukemia, 27.2%.

On to `c1cc2c(ccc3[nH]c(-c4ccc5[nH]ncc5c4)c4c(c32)CCCC4)n1`, for which the growth with SK-MEL-2 melanoma was 83.6%; in the experiment on EKVX NSCLC, 62.7%; in the experiment with SN12C renal, 46%; with UO-31 renal, 53.3%; with TK-10 renal, 80.2%; in the experiment with ACHN renal, 32.3%. Also, the growth is 69.8% with CAKI-1 renal, 74.3% with A498 renal, 13.6% in the experiment on CCRF-CEM leukemia and -0.124% (active) with MOLT-4 leukemia.

Turning to `CC(=O)N1N=C(c2ccc(Nc3nc(Nc4ccccc4)nc(Nc4ccccc4)n3)cc2)CC1c1cccc([N+](=O)[O-])c1` (stereo not given), the growth with SK-MEL-2 melanoma was 60.6%; in the experiment with EKVX NSCLC it was 77.3%; in the experiment on SN12C renal it was 96.3%; in the experiment with UO-31 renal, 63.9%; in the experiment on TK-10 renal, 127%; in the experiment with ACHN renal, 94.2%. The growth with CAKI-1 renal is 91.7%; in the experiment with A498 renal it was 94.5%; in the experiment on CCRF-CEM leukemia, 94.3%; with MOLT-4 leukemia it was 84.5%.

Regarding `CN(C)c1ccc(C(=O)OCCCCCCl)cc1`, the growth in the experiment on SK-MEL-2 melanoma is 94.7%; in the experiment on EKVX NSCLC, 96.9%; in the experiment on SN12C renal, 96%; in the experiment on UO-31 renal, 77.8%; in the experiment on TK-10 renal, 96.5%; in the experiment with ACHN renal it was 102%. Besides, the growth in the experiment with CAKI-1 renal was 89.1%; in the experiment on A498 renal it was 83.9%; with CCRF-CEM leukemia it was 122%; in the experiment on MOLT-4 leukemia, 86.1%.

For `Nc1nc2ccc(-c3nc4ccc5[nH]ncc5c4c4c3CCCC4)cc2s1`, the growth in the experiment with SK-MEL-2 melanoma is 96.5%; in the experiment on EKVX NSCLC, 117%; in the experiment with SN12C renal it was 98.8%; with UO-31 renal, 85.7%; with TK-10 renal, 96.3%; with ACHN renal, 111%. The growth with CAKI-1 renal was 99.7%; in the experiment on A498 renal, 109%; in the experiment with CCRF-CEM leukemia, 107%; in the experiment on MOLT-4 leukemia, 104%.

Consider `COc1ccc(C(O)c2cc3c(N)c(C(=O)Nc4cccc(Br)c4)sc3nc2C)cc1` (stereo not given), for which the growth with SK-MEL-2 melanoma was 33.9%; with EKVX NSCLC, 46.2%; in the experiment on SN12C renal, 12.1%; in the experiment with UO-31 renal, 22.9%; with TK-10 renal it was 62.9%; in the experiment on ACHN renal it was 19.8%. For the same molecule, the growth in the experiment on CAKI-1 renal is 13.5%; in the experiment on A498 renal, -9.2% (active); in the experiment on CCRF-CEM leukemia, 14.2%; in the experiment on MOLT-4 leukemia, 15.8%.

As to `COc1cc2c(c(OC)c1OC)CCC(c1cccc(NC(=O)c3ccc(Br)cc3)c1)O2` (stereo not given), the growth was 87.4% with SK-MEL-2 melanoma; 77.2% in the experiment on EKVX NSCLC; 85.7% with SN12C renal; 66.6% in the experiment on UO-31 renal; 89.9% in the experiment with TK-10 renal; 91.2% in the experiment with ACHN renal. Also, the growth was 90.3% in the experiment with CAKI-1 renal, 69.3% in the experiment on A498 renal, 67% in the experiment with CCRF-CEM leukemia and 41.1% in the experiment on MOLT-4 leukemia.

On to `CC(C)(C)[Si](C)(C)OC1[C@@H](CNC(=O)NC(=O)NC(N)=O)O[C@@H](n2cnc3c(NC(=O)Nc4ccccc4)ncnc32)[C@H]1O[Si](C)(C)C(C)(C)C` (stereo not given in full), for which the growth in the experiment on SK-MEL-2 melanoma was 94.8%; in the experiment on EKVX NSCLC it was 90.5%; with SN12C renal, 74.6%; with UO-31 renal, 95.2%; with TK-10 renal, 88.9%; with ACHN renal, 77.3%. The growth in the experiment on CAKI-1 renal was 101%; in the experiment on A498 renal, 101%; in the experiment with CCRF-CEM leukemia, 71.4%; with MOLT-4 leukemia, 54.3%.
